Reference: PubChem BioAssay
For some assays here: Entries with a potency or affinity are not part of this list. The source made the active and inactive calls. Unless noted, no rule for the calls is given here.

Tests used:
[1] = antimalarial activity against Dd2 strain (AID 2302;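 active = growth inhibition above 50% at the single 2 µM test dose, taken to imply half-maximal potency below 2 µM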;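 also: 0% = DMSO untreated growth and 100% = chloroquine plus artemisinin killed control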); settings: P. falciparum Dd2 in RBCs, LDH growth readout, 72 h; at 2 µM; hits give high values
[2] = HepG2 cytotoxicity, primary screen, cytotoxicity control for P. falciparum antimalarial project, cell-based, ATP luminescence (AID 2303;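 active = inhibition above 50%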;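 also: 0% = DMSO wells and 100% = digitonin-killed cells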); settings: HepG2 viability, 24-48 h, at 10 µM, hits give high values
[3] = target: L-lactate dehydrogenase (Plasmodium falciparum (isolate CDC / Honduras)) (UniProt Q27743); test: PfLDH activity inhibition – cell lysate, 3D7 strain, counter-screen for P. falciparum growth inhibition project (AID 2304);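 also: 0% = vehicle and 100% = reference inhibitor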; settings: P. falciparum 3D7 crude extract, LDH APAD/NBT absorbance; at 2 µM; hits give high values
L-lactate dehydrogenase (Plasmodium falciparum (isolate CDC / Honduras)), sequence (Q27743 whole entry, looked up): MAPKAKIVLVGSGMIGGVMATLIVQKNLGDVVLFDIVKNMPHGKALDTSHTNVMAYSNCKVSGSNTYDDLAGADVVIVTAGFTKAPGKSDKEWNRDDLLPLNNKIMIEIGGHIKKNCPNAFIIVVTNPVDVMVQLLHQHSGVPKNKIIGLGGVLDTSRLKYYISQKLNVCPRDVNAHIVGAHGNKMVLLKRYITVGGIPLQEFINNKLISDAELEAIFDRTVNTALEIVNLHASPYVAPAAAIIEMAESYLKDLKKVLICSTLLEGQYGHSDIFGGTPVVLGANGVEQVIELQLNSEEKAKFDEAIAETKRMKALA

[4] = inhibition of 3D7 malaria parasite growth – strain 3D7 (AID 2306);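 also: 0% = DMSO wells and 100% = chloroquine plus artemisinin control wells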; settings: P. falciparum 3D7 erythrocytic growth, LDH absorbance, 72 h; at 2 µM; hits give high values
[5] = target: Calcium-dependent protein kinase 1 (Plasmodium falciparum (isolate 3D7)) (UniProt P62344); test: PfCDPK1 kinase inhibitors, biochemical, TCAMS library (AID 1159585; cut-off not given, nearly all actives have IC50 up to about 0.98 µM;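 also: inhibitors leave more ATP so luminescence rises with inhibition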); settings: recombinant PfCDPK1, Kinase-Glo ATP depletion luminescence
Calcium-dependent protein kinase 1 (Plasmodium falciparum (isolate 3D7)), sequence (P62344 whole entry, looked up): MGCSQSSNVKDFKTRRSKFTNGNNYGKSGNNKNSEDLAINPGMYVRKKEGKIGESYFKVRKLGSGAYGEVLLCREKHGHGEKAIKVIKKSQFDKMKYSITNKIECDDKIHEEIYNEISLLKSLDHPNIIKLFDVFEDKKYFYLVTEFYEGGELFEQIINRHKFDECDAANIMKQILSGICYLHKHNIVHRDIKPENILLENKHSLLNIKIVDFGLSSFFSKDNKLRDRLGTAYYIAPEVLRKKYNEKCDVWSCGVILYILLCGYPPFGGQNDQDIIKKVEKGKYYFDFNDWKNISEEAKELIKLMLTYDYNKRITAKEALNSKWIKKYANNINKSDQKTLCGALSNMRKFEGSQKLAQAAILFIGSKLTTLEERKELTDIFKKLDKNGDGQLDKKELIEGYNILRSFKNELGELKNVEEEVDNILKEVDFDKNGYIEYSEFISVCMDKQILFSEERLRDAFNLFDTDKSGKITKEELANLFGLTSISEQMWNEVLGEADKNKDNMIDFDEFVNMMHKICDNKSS

[6] = target: Plasmodium falciparum protein kinase 6 (PK6, PF3D7_1337100) (UniProt Q8IDW1); test: PfPK6 kinase inhibitors, biochemical, TCAMS library (AID 1159586); settings: recombinant PfPK6, Kinase-Glo ATP depletion luminescence
Plasmodium falciparum protein kinase 6 (PK6, PF3D7_1337100), sequence (Q8IDW1 1-305): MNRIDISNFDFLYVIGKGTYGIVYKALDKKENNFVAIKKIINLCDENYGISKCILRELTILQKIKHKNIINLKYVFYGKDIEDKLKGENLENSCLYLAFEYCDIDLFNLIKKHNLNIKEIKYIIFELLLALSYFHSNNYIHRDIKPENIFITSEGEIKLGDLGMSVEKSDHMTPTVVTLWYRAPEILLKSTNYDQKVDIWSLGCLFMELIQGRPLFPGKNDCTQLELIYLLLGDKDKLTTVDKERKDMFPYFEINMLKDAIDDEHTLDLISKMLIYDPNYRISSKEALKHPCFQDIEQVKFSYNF

[7] = target: Protein kinase 7 (PK7), Plasmodium falciparum 3D7 (PF3D7_0213400) (UniProt Q7YTF7); test: inhibition of Plasmodium PK7 catalytic activity – biochemical, TCAMS antimalarial set, Kinase-Glo luminescence (AID 1159587); settings: recombinant PfPK7, Kinase-Glo ATP depletion luminescence
Protein kinase 7 (PK7), Plasmodium falciparum 3D7 (PF3D7_0213400), sequence (Q7YTF7 1-343): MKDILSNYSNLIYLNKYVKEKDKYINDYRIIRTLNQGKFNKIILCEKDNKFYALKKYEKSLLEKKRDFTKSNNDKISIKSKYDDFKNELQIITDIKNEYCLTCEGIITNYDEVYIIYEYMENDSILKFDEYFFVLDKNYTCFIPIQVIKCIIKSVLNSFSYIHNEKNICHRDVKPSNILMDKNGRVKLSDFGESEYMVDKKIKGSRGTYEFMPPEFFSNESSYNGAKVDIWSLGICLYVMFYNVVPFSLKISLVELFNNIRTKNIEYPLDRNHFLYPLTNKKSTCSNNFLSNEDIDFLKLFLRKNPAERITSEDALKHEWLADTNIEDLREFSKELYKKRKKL

[8] = target: Calcium-dependent protein kinase 4 (Plasmodium falciparum (isolate 3D7)) (UniProt Q8IBS5); test: PfCDPK4 kinase inhibitors, biochemical, TCAMS library (AID 1159588; cut-off not given, nearly all actives have IC50 up to about 0.91 µM); settings: recombinant PfCDPK4, Kinase-Glo ATP depletion luminescence
Calcium-dependent protein kinase 4 (Plasmodium falciparum (isolate 3D7)), sequence (Q8IBS5 whole entry, looked up): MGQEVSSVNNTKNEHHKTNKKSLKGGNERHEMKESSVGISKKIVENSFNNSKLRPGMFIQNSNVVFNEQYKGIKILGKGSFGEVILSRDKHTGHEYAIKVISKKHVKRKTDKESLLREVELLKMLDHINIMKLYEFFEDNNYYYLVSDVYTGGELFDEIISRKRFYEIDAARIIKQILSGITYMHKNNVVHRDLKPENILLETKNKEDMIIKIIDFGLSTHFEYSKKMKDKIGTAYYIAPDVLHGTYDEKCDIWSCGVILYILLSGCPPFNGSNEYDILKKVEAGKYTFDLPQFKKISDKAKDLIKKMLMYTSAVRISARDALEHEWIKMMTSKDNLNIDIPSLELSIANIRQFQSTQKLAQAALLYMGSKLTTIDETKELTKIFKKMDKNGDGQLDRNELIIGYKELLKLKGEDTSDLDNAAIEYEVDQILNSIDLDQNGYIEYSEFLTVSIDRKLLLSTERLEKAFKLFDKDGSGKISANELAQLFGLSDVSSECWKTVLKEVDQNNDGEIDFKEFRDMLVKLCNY

CCCCn1c(-c2ccco2)nc2c(c(=O)c3ccccc3n2C)c1=O
inactive: inhibition [2] 11% | inhibition [3] -2% | outcome [5] | outcome [6] | outcome [7] | outcome [8]
active: growth inhibition [1] 64% | growth inhibition [4] 87%

CCN(CCCN1CCCCC1)c1cc(C)nc(Nc2cc(Br)ccc2C)n1
active: growth inhibition [4] 98%
inactive: growth inhibition [1] 39% | inhibition [2] 32% | inhibition [3] -7% | outcome [5] | outcome [6] | outcome [7] | outcome [8]

Cc1ncccc1C(=O)Nc1cccc(-c2cccc(-c3nc4c(C)cccc4[nH]3)c2)c1
active: growth inhibition [1] 69% | growth inhibition [4] 93%
inactive: inhibition [2] 6% | inhibition [3] 4% | outcome [5] | outcome [6] | outcome [7] | outcome [8]

CCc1c(CCNCCCC(C)CCNCCc2ccc(OC)c(OC)c2CC)ccc(OC)c1OC (stereo not given)
active: inhibition [2] 99% | growth inhibition [4] 100%
inactive: growth inhibition [1] 27% | inhibition [3] 1% | outcome [5] | outcome [6] | outcome [7] | outcome [8]

CC(Nc1ccc2c(c1)CCC2)C(=O)Nc1cc(C(F)(F)F)ccc1N1CCOCC1 (stereo not given)
active: growth inhibition [1] 100% | growth inhibition [4] 100%
inactive: inhibition [2] -3% | inhibition [3] -1% | outcome [5] | outcome [6] | outcome [7] | outcome [8]

Nc1nc2c(c(=O)[nH]1)-c1cccc(Br)c1CC2
inactive: growth inhibition [1] -3% | inhibition [3] 0% | outcome [5] | outcome [6] | outcome [7] | outcome [8]
active: inhibition [2] 66% | growth inhibition [4] 97%

COc1ccc2nccc([C@@H](O)CN3CCC(NC(=O)/C=C/c4cccc(-c5ccccc5)c4)CC3)c2c1
inactive: inhibition [2] 12% | inhibition [3] -5% | outcome [5] | outcome [6] | outcome [7] | outcome [8]
active: growth inhibition [1] 83% | growth inhibition [4] 98%

CCCCN(CCCC)C(=NCCCCCCN=C(/N=C(/N)Nc1ccc(Cl)cc1)N(CCCC)CCCC)/N=C(/N)Nc1ccc(Cl)cc1
inactive: inhibition [2] -1% | inhibition [3] -5% | outcome [5] | outcome [6] | outcome [7] | outcome [8]
active: growth inhibition [1] 72% | growth inhibition [4] 81%

CN(Cc1cccc(O)c1)C1CCCN(c2cc(NC(=O)c3ccc(F)cc3)ccn2)C1 (stereo not given)
active: growth inhibition [4] 91%
inactive: growth inhibition [1] 12% | inhibition [2] 8% | inhibition [3] -2% | outcome [5] | outcome [6] | outcome [7] | outcome [8]

O=C(c1ccc(O)c(-c2cc(Cl)cc(Cl)c2)c1)N1CCCC1
active: growth inhibition [1] 57% | growth inhibition [4] 90%
inactive: inhibition [2] 3% | inhibition [3] -6% | outcome [5] | outcome [6] | outcome [7] | outcome [8]

COc1cc2nc(NCCCOC(C)C)n3nc(-c4ccccc4)nc3c2cc1OC
active: growth inhibition [1] 97% | growth inhibition [4] 94%
inactive: inhibition [2] -3% | inhibition [3] -1% | outcome [5] | outcome [6] | outcome [7] | outcome [8]

CC(=O)Nc1ncc(C(=O)Nc2cccc(-c3ccc(-c4nc5c(C)cccc5[nH]4)cc3)c2)s1
active: growth inhibition [1] 78% | inhibition [2] 69% | growth inhibition [4] 101%
inactive: inhibition [3] 3% | outcome [5] | outcome [6] | outcome [7] | outcome [8]

CN(C)c1ccc(CN2CCC(NC(=O)c3ccc(-c4cccc(Cl)c4)s3)CC2)cc1
inactive: growth inhibition [1] 44% | inhibition [3] -3% | outcome [5] | outcome [6] | outcome [7] | outcome [8]
active: inhibition [2] 65% | growth inhibition [4] 93%

O=C(Nc1ccccc1Br)c1cn(-c2ccccc2)nc1-c1cccc([N+](=O)[O-])c1
inactive: growth inhibition [1] 36% | inhibition [2] 7% | inhibition [3] -5% | outcome [5] | outcome [6] | outcome [7] | outcome [8]
active: growth inhibition [4] 92%

Cc1cccc2[nH]c(-c3ccc(-c4cccc(CNCCCN5CCCC5=O)c4)s3)nc12
inactive: growth inhibition [1] 26% | inhibition [2] 14% | inhibition [3] -9% | outcome [5] | outcome [6] | outcome [7] | outcome [8]
active: growth inhibition [4] 101%

COc1ccc(C(c2ccc(N(C)C)cc2)c2ccc(N(C)C)cc2)cc1
active: growth inhibition [1] 99% | inhibition [2] 72% | growth inhibition [4] 101%
inactive: inhibition [3] 1% | outcome [5] | outcome [6] | outcome [7] | outcome [8]

Fc1cc(Cl)ccc1Nc1ccnc2cc(-c3ccc(CN4CCOCC4)o3)ccc12
inactive: inhibition [2] 33% | inhibition [3] 0% | outcome [5] | outcome [6] | outcome [7] | outcome [8]
active: growth inhibition [1] 98% | growth inhibition [4] 99%

CCOc1ccc(/C=C/C(=O)Nc2cccc3c2CCN(C)C3)cc1
active: growth inhibition [4] 92%
inactive: growth inhibition [1] 3% | inhibition [2] -2% | inhibition [3] 0% | outcome [5] | outcome [6] | outcome [7] | outcome [8]

Cc1ccccc1C1CCN(C2CCC(NC(=O)C3=Cc4ccccc4OC3)CC2)CC1 (stereo not given)
inactive: growth inhibition [1] 15% | inhibition [2] 26% | inhibition [3] -4% | outcome [5] | outcome [6] | outcome [7] | outcome [8]
active: growth inhibition [4] 91%

Cc1cc(F)ccc1[C@H]1CNCCN1C(=O)N(C)[C@@H](C)c1cc(C(F)(F)F)cc(C(F)(F)F)c1
inactive: inhibition [2] 20% | inhibition [3] 1% | outcome [5] | outcome [6] | outcome [7] | outcome [8]
active: growth inhibition [1] 99% | growth inhibition [4] 100%

CC(C)(C)[C@@H](Nc1ccc(C#N)c2ccccc12)C(=O)NC1(Cc2ccc(O)c(Br)c2)CCCC1
active: growth inhibition [4] 84%
inactive: growth inhibition [1] 16% | inhibition [2] 2% | inhibition [3] -2% | outcome [5] | outcome [6] | outcome [7] | outcome [8]

Cc1ccc(C(=O)Nc2ccc(OC3CCN(CCC(C)C)C3)c(Cl)c2)cc1 (stereo not given)
inactive: growth inhibition [1] 38% | inhibition [3] 0% | outcome [5] | outcome [6] | outcome [7] | outcome [8]
active: inhibition [2] 63% | growth inhibition [4] 83%

Nc1nc2c(ncn2COC2COP(=O)(O)OC2)c(=O)[nH]1 (stereo not given)
inactive: inhibition [2] 7% | inhibition [3] 7% | outcome [5] | outcome [6] | outcome [7] | outcome [8]
active: growth inhibition [1] 54% | growth inhibition [4] 81%

Fc1ccc(CNc2ccc3ncc(-c4cccnc4)n3n2)cc1
inactive: growth inhibition [1] 7% | inhibition [2] 7% | inhibition [3] -2% | outcome [5] | outcome [6] | outcome [7] | outcome [8]
active: growth inhibition [4] 87%

Cc1cccc(NC(c2cccs2)c2c(NC(=O)c3ccccc3)sc(C)c2C)n1 (stereo not given)
inactive: inhibition [2] -8% | inhibition [3] 1% | outcome [5] | outcome [6] | outcome [7] | outcome [8]
active: growth inhibition [1] 80% | growth inhibition [4] 88%

O=C(/C=C/c1ccc(F)cc1)NC1CCC(CCN2CCc3ccccc3CC2)CC1 (stereo not given)
active: growth inhibition [4] 91%
inactive: growth inhibition [1] 36% | inhibition [2] 27% | inhibition [3] 4% | outcome [5] | outcome [6] | outcome [7] | outcome [8]

COc1cccc(-c2csc(C(=O)NCC3CCN(Cc4ccc(C(C)C)cc4)C3)c2)c1 (stereo not given)
active: growth inhibition [4] 86%
inactive: growth inhibition [1] 9% | inhibition [2] 35% | inhibition [3] 0% | outcome [5] | outcome [6] | outcome [7] | outcome [8]

CCNc1cc(C)nc(Nc2ccc(NC(=O)C3CCCC3)cc2)n1
active: growth inhibition [1] 69% | growth inhibition [4] 99%
inactive: inhibition [2] 13% | inhibition [3] 0% | outcome [5] | outcome [6] | outcome [7] | outcome [8]

O=C(Nc1cccc(CN2CCCN(Cc3cccc(Cl)c3)CC2)c1)c1ccc(Br)cc1
inactive: growth inhibition [1] 16% | inhibition [2] 38% | inhibition [3] 1% | outcome [5] | outcome [6] | outcome [7] | outcome [8]
active: growth inhibition [4] 92%

O=C(Nc1cccc(-c2csc(NC(=O)c3ccc4ccccc4c3)n2)c1)c1ccc2ccccc2c1
inactive: growth inhibition [1] 35% | inhibition [2] 3% | inhibition [3] -2% | outcome [5] | outcome [6] | outcome [7] | outcome [8]
active: growth inhibition [4] 89%

COc1ccc(C2CCN(CCN3CCC(NC(=O)c4cccc(-c5ccncc5)c4)CC3)CC2)c(OC)c1
active: growth inhibition [4] 94%
inactive: growth inhibition [1] 24% | inhibition [2] 7% | inhibition [3] -6% | outcome [5] | outcome [6] | outcome [7] | outcome [8]

CC(C)(C)c1ccc(CN2CCC(NC(=O)c3ccc(-c4cccc(Cl)c4)s3)CC2)cc1
active: growth inhibition [4] 99%
inactive: growth inhibition [1] 47% | inhibition [2] 36% | inhibition [3] 5% | outcome [5] | outcome [6] | outcome [7] | outcome [8]

O=C(CCc1cnc[nH]1)Nc1ccc(-c2ccc(-c3nc4ccccc4[nH]3)cc2)cc1
active: growth inhibition [1] 70% | growth inhibition [4] 98%
inactive: inhibition [2] 46% | inhibition [3] 0% | outcome [5] | outcome [6] | outcome [7] | outcome [8]

CSc1c(CNCCCNc2cc(=O)c3ccccc3[nH]2)[nH]c2ccccc12
inactive: growth inhibition [1] 21% | inhibition [2] 0% | inhibition [3] 2% | outcome [5] | outcome [6] | outcome [7] | outcome [8]
active: growth inhibition [4] 87%

Cc1c(C(=O)N2CCCC(C(F)(F)F)C2)sc2cccc(F)c12 (stereo not given)
inactive: inhibition [2] -4% | inhibition [3] 1% | outcome [5] | outcome [6] | outcome [7] | outcome [8]
active: growth inhibition [1] 89% | growth inhibition [4] 99%

c1cc(CN2CCCCC2)cc(OCCCNc2ccnc3ccccc23)c1
inactive: inhibition [2] 48% | inhibition [3] -1% | outcome [5] | outcome [6] | outcome [7] | outcome [8]
active: growth inhibition [1] 99% | growth inhibition [4] 100%

C[C@@H](Oc1cc(-n2cnc3ccc(OCC4CCN(S(C)(=O)=O)CC4)cc32)sc1C(N)=O)c1ccccc1C(F)(F)F
active: growth inhibition [1] 50% | growth inhibition [4] 84%
inactive: inhibition [2] 31% | inhibition [3] 5% | outcome [5] | outcome [6] | outcome [7] | outcome [8]

c1ccc(CNCCn2c(-c3ccc4c(c3)CCO4)nc3c(N4CCCC4)cccc32)cc1
active: growth inhibition [1] 85% | growth inhibition [4] 82%
inactive: inhibition [2] 9% | inhibition [3] -4% | outcome [5] | outcome [6] | outcome [7] | outcome [8]

Nc1cccc(CNCc2ccc(-c3ccc(-c4nc5ccc(F)cc5[nH]4)s3)cc2)c1
active: growth inhibition [1] 93% | growth inhibition [4] 102%
inactive: inhibition [2] 12% | inhibition [3] 1% | outcome [5] | outcome [6] | outcome [7] | outcome [8]

N=C1c2ccccc2CN1CC(=O)c1ccc(Cl)c(Cl)c1
inactive: growth inhibition [1] 16% | inhibition [2] 1% | inhibition [3] 0% | outcome [5] | outcome [6] | outcome [7] | outcome [8]
active: growth inhibition [4] 98%
